# Data: PubChem BioAssay (NCATS)
# Records with an inconclusive call do not appear. A call without a number means that no potency is given here. Active and inactive are the calls of the source. Unless noted, calls follow the shape of the dose curve; as a rule, active = well fitted curve in the direction sought with a large enough effect; inconclusive = small, poorly fitted or top-dose-only effect, or another doubt; inactive = no such curve, though single readings can be large; an effect the other way counts as inactive or inconclusive.
# Key:
# [1] = qHTS assay for measurement of the activity of small molecule inhibitors on Zika virus induced Caspase-3 activity in human iPSC derived neural progenitor cells (hNPCs) (AID 1224857); also: nearly all actives have a fitted effect of over 65% in size
# Outline: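 In medium with heparin 2 ug/ml and cyclopamine 2 uM, hNPCs (350 cells/well) received compound for one hour and then Zika virus at 2 FFU/cell; caspase activity was measured by Caspase-Glo 3/7 luminescence 6 h post-infection.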
# [2] = qHTS assay for measurement of the activity of small molecule inhibitors on Zika virus induced Caspase-3 activity in human astrocytoma cells (AID 1224859)
# Outline: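 A cell-based luminescent caspase-3/7 assay used SNB-19 cells infected with ZIKV (2 FFU/cell) for 6 h following 1 h compound pretreatment.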
# [3] = P-glycoprotein substrates identified in KB-3-1 adenocarcinoma cell line, qHTS therapeutic library screen (AID 1346986); also: nearly all actives have a fitted effect of over 60% in size;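 also: potency is read from the fitted curve at half-maximal effect; potency is for cytotoxicity meaning loss of cell viability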
# Outline: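 Counter-screen: cherry-picked hits retested in the KB pair and in HEK-293 pcDNA/MDR-19 cells ± tariquidar. Primary screen used 72 h CellTiter-Glo viability in KB-3-1 and KB-8-5-11.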
# [4] = P-glycoprotein substrates identified in KB-8-5-11 adenocarcinoma cell line, qHTS therapeutic library screen (AID 1346987); also: nearly all actives have a fitted effect of over 65% in size; also: potency is read from the fitted curve at half-maximal effect
# Outline: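 P-gp-mediated resistance screen: KB-8-5-11 cells treated 72 h with compounds in dose-response. CellTiter-Glo viability.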
# [5] = NS1 protein of Zika virus - qHTS assay to identify small molecule inhibitors in human HEK 293 cells (AID 1347053); also: series mostly up to about 46 µM; nearly all actives have a fitted effect of over 55% in size
# Outline: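 HEK 293; 20 h pre-culture, 37 C/5% CO2; cpd 1 h pre-infection; ZIKV MR766, MOI = 0.5, 24 h, 37 C; TR-FRET NS1 readout (two anti-NS1 Abs); norm. to no-virus vs infected.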
# [6] = qHTS of pediatric cancer cell lines to identify multiple opportunities for drug repurposing: Primary screen for TC32 cells (AID 1347089); also: nearly all actives have a fitted effect of over 60% in size; also: potency is read from the fitted curve at half-maximal effect
# Outline: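 In the primary qHTS, MIPE compounds were tested at 11 concentrations (0.78 nM to 46 µM) and NPC compounds at 8 (0.59 nM to 46 µM) on TC32 cells for 48 h. CellTiter-Glo luminescence gave viability.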
# [7] = qHTS of pediatric cancer cell lines to identify multiple opportunities for drug repurposing: Primary screen for DAOY cells (AID 1347090); also: series mostly up to about 46 µM; nearly all actives have a fitted effect of over 55% in size
# Outline: (§1)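 Cell viability, CellTiter-Glo luminescence; 500-1,000 cells/well, 8- or 11-point titration, 48 h compound exposure at 37 degrees C, 5% CO2. Controls: DMSO neutral, bortezomib 2.3 µM final as positive.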
# [8] = qHTS of pediatric cancer cell lines to identify multiple opportunities for drug repurposing: Primary screen for SJ-GBM2 cells (AID 1347091)
# Outline: as §1
# [9] = qHTS of pediatric cancer cell lines to identify multiple opportunities for drug repurposing: Primary screen for A673 cells (AID 1347092); also: nearly all actives have a fitted effect of over 45% in size; also: potency is read from the fitted curve at half-maximal effect
# Outline: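 48 h compound exposure, A673, 500-1,000 cells/well, 37 degrees C/5% CO2. MIPE: 11-point, 0.78 nM-46 µM; NPC: 8-point, 0.59 nM-46 µM (final). Readout CellTiter-Glo luminescence after 15 min RT.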
# [10] = Natriuretic polypeptide receptor (hNpr1) antagonism - Pilot counterscreen GloSensor control cell line (AID 1347045; calls by dose curve; also: series mostly up to about 38 µM)
# Outline: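 This counterscreen uses HEK293 cells expressing the GIP/pGS-40F cGMP biosensor. Compound-treated cells are challenged with 50 uM sodium nitroprusside, and the luciferase signal is compared before and after stimulation.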
# [11] = molecular target: Atrial natriuretic peptide receptor 2 (Homo sapiens) (UniProt P20594); test: Natriuretic polypeptide receptor (hNpr2) antagonism - Pilot subtype selectivity assay (AID 1347050; calls by dose curve)
# Chain of Atrial natriuretic peptide receptor 2 (Homo sapiens) (P20594 whole entry, looked up): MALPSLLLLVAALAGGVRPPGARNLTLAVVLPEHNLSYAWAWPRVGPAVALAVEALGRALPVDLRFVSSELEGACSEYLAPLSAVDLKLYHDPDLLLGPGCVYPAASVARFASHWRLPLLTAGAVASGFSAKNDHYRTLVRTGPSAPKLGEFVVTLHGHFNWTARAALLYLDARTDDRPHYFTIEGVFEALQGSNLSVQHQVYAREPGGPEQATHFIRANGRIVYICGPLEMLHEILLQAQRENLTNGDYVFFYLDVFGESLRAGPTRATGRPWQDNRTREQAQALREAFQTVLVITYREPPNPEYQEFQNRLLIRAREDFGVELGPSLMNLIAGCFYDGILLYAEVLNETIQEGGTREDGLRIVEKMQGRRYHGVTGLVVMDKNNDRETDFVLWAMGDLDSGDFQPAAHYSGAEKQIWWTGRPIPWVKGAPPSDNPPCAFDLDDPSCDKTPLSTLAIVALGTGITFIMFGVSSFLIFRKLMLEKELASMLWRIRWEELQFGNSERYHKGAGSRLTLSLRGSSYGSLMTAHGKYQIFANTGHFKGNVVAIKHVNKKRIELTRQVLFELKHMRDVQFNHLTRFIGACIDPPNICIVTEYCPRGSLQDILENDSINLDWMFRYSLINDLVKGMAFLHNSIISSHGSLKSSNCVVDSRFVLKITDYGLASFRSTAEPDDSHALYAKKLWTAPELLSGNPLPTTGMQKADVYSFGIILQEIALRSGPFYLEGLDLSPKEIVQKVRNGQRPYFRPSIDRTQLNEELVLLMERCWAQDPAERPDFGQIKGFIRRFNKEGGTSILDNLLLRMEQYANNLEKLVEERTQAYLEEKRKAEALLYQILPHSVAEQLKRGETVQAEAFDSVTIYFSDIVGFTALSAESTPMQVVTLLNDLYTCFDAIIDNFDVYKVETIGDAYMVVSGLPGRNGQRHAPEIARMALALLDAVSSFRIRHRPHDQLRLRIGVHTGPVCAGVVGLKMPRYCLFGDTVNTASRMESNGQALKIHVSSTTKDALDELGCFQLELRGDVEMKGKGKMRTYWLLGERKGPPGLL
# Outline: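 Pilot selectivity screen against hNpr2: HEK293 cGMP-sensor cells are treated with LOPAC1280 compounds, then with hNppC peptide at 1 nM final. The cGMP-driven luminescence change over 20 min at room temperature is the read-out.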
# [12] = molecular target: T1, Tyrosine-protein phosphatase non-receptor type substrate 1 (Homo sapiens) + Leukocyte surface antigen CD47 (Homo sapiens) (UniProt P78324+Q08722); test: CD47-SIRPalpha protein protein interaction - LANCE assay qHTS validation (AID 1347057; active = well fitted curve in the direction sought with a large enough effect in the signal ratio, with a control signal flat, not every such curve was filed as active; the % refers to the signal ratio; also: series mostly up to about 38 µM)
# T1 sequence (P78324 whole entry, looked up): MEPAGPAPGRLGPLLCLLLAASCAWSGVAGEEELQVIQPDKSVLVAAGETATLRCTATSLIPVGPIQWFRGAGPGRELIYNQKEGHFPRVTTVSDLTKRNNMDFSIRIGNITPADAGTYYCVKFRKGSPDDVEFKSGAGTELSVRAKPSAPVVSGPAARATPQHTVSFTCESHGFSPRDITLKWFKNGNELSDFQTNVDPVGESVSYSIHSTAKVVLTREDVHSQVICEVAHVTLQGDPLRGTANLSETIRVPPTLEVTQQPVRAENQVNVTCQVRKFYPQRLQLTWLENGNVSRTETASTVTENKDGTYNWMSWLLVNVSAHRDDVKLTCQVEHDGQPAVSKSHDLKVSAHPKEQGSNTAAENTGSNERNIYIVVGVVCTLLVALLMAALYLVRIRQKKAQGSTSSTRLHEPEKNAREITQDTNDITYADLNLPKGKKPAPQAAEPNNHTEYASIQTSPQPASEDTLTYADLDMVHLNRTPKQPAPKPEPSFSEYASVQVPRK
# T1 sequence (Q08722 whole entry, looked up): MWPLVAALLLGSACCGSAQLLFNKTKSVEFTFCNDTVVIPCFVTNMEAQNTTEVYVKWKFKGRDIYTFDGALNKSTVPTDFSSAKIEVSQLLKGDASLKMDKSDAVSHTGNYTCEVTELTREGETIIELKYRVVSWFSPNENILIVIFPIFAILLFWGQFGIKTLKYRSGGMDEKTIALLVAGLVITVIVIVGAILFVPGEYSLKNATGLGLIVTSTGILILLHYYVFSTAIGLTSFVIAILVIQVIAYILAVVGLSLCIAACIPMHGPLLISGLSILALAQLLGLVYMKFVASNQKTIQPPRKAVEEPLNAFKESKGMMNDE
# Outline: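 First, His-tagged CD47 and Eu-labelled anti-His antibody met the compound for 30 min; next, site-specifically biotinylated SIRPalpha was added for 30 min; finally streptavidin-APC was added before reading the TR-FRET ratio.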
# [13] = molecular target: T1, Tyrosine-protein phosphatase non-receptor type substrate 1 (Homo sapiens) + Leukocyte surface antigen CD47 (Homo sapiens); test: CD47-SIRPalpha protein protein interaction - Alpha assay qHTS validation (AID 1347059);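 also: bead proximity luminescence from CD47 binding SIRPalpha after compound preincubation with SIRPalpha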; also: potency is read from the fitted curve at half-maximal effect
# Outline: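 Binding is measured by AlphaScreen proximity: Ni-NTA acceptor beads capture His-CD47, streptavidin donor beads capture biotin-SIRPalpha. Each of three additions (SIRPalpha with compound, CD47, beads) incubates 30 min at room temperature protected from light.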
# [14] = molecular target: Parathyroid hormone/parathyroid hormone-related peptide receptor (Homo sapiens) (UniProt Q03431); test: qHTS for PTHR1 Agonists: Optimization Screen against the NCGC LOPAC library (AID 1347079);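 also: GloSensor cAMP luminescence in HEK-293 GP2 cells expressing human PTHR1 with IBMX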
# Chain of Parathyroid hormone/parathyroid hormone-related peptide receptor (Homo sapiens) (Q03431 whole entry, looked up): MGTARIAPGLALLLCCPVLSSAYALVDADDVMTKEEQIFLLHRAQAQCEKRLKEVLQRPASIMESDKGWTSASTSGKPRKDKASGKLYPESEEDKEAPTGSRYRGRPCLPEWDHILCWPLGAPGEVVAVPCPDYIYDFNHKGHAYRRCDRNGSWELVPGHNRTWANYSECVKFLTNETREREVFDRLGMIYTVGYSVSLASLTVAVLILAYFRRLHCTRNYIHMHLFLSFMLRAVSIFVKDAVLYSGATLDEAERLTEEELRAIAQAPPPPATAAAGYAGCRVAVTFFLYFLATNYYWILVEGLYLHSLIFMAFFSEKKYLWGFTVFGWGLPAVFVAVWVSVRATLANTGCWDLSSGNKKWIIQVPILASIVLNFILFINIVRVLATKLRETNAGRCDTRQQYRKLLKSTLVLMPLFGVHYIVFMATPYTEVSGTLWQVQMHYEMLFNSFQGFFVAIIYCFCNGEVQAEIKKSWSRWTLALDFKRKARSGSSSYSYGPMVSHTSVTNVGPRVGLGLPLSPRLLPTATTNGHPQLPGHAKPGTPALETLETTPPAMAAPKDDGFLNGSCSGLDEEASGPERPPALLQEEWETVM
# Outline: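 Compounds were tested across a qHTS titration. PTHR1-expressing GP2 cells report cAMP rises via GloSensor luminescence after 1 hr compound exposure at 37C with IBMX present.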
SMILES,Potency [1],outcome [2],Potency [3],Potency [4],Potency [5],Potency [6],Potency [7],Potency [8],Potency [9],Potency [10],Potency [11],outcome [12],Potency [13],outcome [14],outcome [4]
C=CC[N+]1([C@H]2C[C@H]3[C@@H]4CC[C@H]5C[C@H](OC(C)=O)[C@@H](N6CCCCC6)C[C@]5(C)[C@H]4CC[C@]3(C)[C@H]2OC(=O)CC)CCCCC1,inactive,inactive,inactive,inactive,inactive,inactive,inactive,inactive,inactive,–,–,–,–,–,–
Brc1ccc([C@H]2CN3CCSC3=N2)cc1,inactive,inactive,–,inactive,inactive,–,–,–,–,inactive,inactive,inactive,inactive,inactive,–
CCCCC(O)/C=C(C)/C=C/C=C/C(=O)N1CCCC1=O (stereo not drawn),inactive,inactive,inactive,–,inactive,inactive,inactive,inactive,–,–,–,–,–,–,–
N[C@@H](Cn1ccc(=O)c(O)c1)C(=O)O,inactive,inactive,–,–,inactive,–,–,–,–,inactive,inactive,–,58.5 nM (active),inactive,inactive [at 5.11 µM]
COC(=O)C1=CO[C@@H](O)[C@@H]2C(CO)=CC[C@H]12,inactive,inactive,–,inactive,inactive,–,–,–,–,inactive,inactive,inactive,inactive,inactive,–
CCOC(=O)C1=C(C)NC(C)=C(C(=O)OCC)C1c1ccccc1/C=C/C(=O)OC(C)(C)C,inactive,inactive,–,–,–,–,–,–,–,–,–,–,–,–,–
CN(C)C(=O)CNC(=O)Cc1ccccc1,inactive,inactive,inactive,–,inactive,inactive,inactive,inactive,inactive,–,–,–,–,–,–
COc1ccccc1N1CCN(CCN2C(=O)CC3(CCCC3)CC2=O)CC1,inactive,inactive,–,inactive,inactive,–,–,–,–,inactive,inactive,inactive,inactive,inactive,–
CC(C(=O)O)c1ccc(/C=C2\CCCCC2=O)cc1 (stereo not drawn),inactive,inactive,inactive,inactive,inactive,inactive,inactive,inactive,inactive,–,–,–,–,–,–
C[N+](C)(CCOc1ccccc1)Cc1cccs1,inactive,inactive,–,inactive,inactive,inactive,inactive,inactive,–,–,–,–,–,–,–
Cn1cnc2c(NCc3ccccc3)nc(NCCO)nc21,inactive,inactive,inactive,–,inactive,–,–,–,–,inactive,inactive,inactive,inactive,inactive,–
NC(N)=NCCCCN=C(N)N,inactive,inactive,–,inactive,inactive,–,–,–,–,inactive,inactive,inactive,inactive,inactive,–
CO[C@]1(NC(=O)CSC(F)F)C(=O)N2C(C(=O)O)=C(CSc3nnnn3CCO)CO[C@H]21,inactive,inactive,inactive,inactive,inactive,inactive,inactive,inactive,inactive,–,–,–,–,–,–
CC(C(O)c1ccccc1)N(C)CCOC(c1ccccc1)c1ccccc1 (stereo not drawn),inactive,inactive,–,14.6 µM (active),inactive,inactive,inactive,–,–,–,–,–,–,–,–
O=C(NO)c1ccccc1,inactive,inactive,–,inactive,inactive,inactive,inactive,–,–,–,–,–,–,–,–
Cc1ccccc1N1CCN(CCc2nnc3n2CCCC3)CC1,inactive,inactive,–,inactive,inactive,inactive,inactive,inactive,–,–,–,–,–,–,–
CC(=O)O[C@@H]1C(=O)O[C@@H]2[C@H]1OC(=O)[C@@H]2OC(C)=O,inactive,inactive,inactive,inactive,inactive,inactive,–,inactive,13.3 µM (active),–,–,–,–,–,–
O=C(O)Cc1ccccc1Oc1ccc(Cl)cc1Cl,inactive,inactive,inactive,–,inactive,inactive,inactive,inactive,inactive,–,–,–,–,–,–
CCN1C(=O)c2ccccc2C1Nc1ccc(OCCN2CCCCC2)cc1 (stereo not drawn),inactive,inactive,inactive,–,inactive,inactive,inactive,inactive,–,–,–,–,–,–,–
O=C(COCCOCCOCC(=O)Nc1c(I)cc(I)c(C(=O)O)c1I)Nc1c(I)cc(I)c(C(=O)O)c1I,inactive,inactive,–,inactive,inactive,inactive,inactive,inactive,–,–,–,–,–,–,–
CN(CC1(C)CCCO1)S(=O)(=O)c1ccc(Cl)c(S(N)(=O)=O)c1 (stereo not drawn),inactive,inactive,inactive,–,inactive,inactive,inactive,inactive,inactive,–,–,–,–,–,–
O=C(CCCCCCCCC#CI)Oc1ccccc1,inactive,inactive,inactive,inactive,–,inactive,inactive,inactive,inactive,–,–,–,–,–,–
COc1cc(NS(=O)(=O)c2ccc(N)cc2)nc(C)n1,inactive,inactive,inactive,–,inactive,inactive,inactive,inactive,–,–,–,–,–,–,–
Nc1ncnc2n[nH]c(Nc3ccc(F)cc3)c12,inactive,inactive,inactive,inactive,–,–,–,–,–,inactive,inactive,inactive,inactive,inactive,–
CC(C)OC(=O)c1cc2c(OCC(O)CNC(C)(C)C)cccc2[nH]1 (stereo not drawn),inactive,inactive,–,inactive,inactive,inactive,inactive,inactive,–,–,–,–,–,–,–
CC(=O)OCC(=O)Nc1cc(C#N)cc(NC(=O)COC(C)=O)c1Cl,inactive,inactive,inactive,inactive,inactive,inactive,inactive,inactive,inactive,–,–,–,–,–,–

SMILES,Potency [1],outcome [2],Potency [3],Potency [4],Potency [5],Potency [6],Potency [7],Potency [8],Potency [9],Potency [10],Potency [11],outcome [12],Potency [13],outcome [14],outcome [4]
COc1cc(C(=O)OC(COCCC(C)C)CN2CCOCC2)cc(OC)c1OC (stereo not drawn),inactive,inactive,inactive,inactive,inactive,inactive,inactive,inactive,inactive,–,–,–,–,–,–
CCOC(=O)c1ccc(OCCN2C[C@H](O)[C@@H](O)[C@H](O)[C@H]2CO)cc1,inactive,inactive,inactive,–,inactive,inactive,inactive,–,inactive,–,–,–,–,–,–
CN1C(=O)CC(C)(c2ccccc2)C1=O (stereo not drawn),inactive,inactive,–,inactive,inactive,inactive,inactive,inactive,–,–,–,–,–,–,–
CCOC(=O)c1ccc(NC(=O)CN2CCCCC2)cc1,inactive,inactive,inactive,–,inactive,inactive,inactive,inactive,inactive,–,–,–,–,–,–
CCCCCOc1ccc(C2SC(=O)NC2=O)cc1OCC (stereo not drawn),inactive,inactive,inactive,inactive,–,inactive,inactive,inactive,inactive,–,–,–,–,–,–
Cc1nn(-c2ccccc2)c(C)c1/C=N/N1CCN(Cc2ccccc2)CC1,inactive,inactive,–,inactive,inactive,–,–,–,–,inactive,inactive,inactive,inactive,inactive,–
CC(C)=CCNc1ncnc2c1ncn2[C@@H]1O[C@H](CO)[C@@H](O)[C@H]1O,inactive,inactive,5.8 µM (active),–,inactive,–,–,–,–,–,–,–,–,–,–
NC(=O)C1(N2CCCCC2)CCN(CCCN2c3ccccc3CCc3ccc(Cl)cc32)CC1,inactive,inactive,–,–,–,–,–,–,–,–,–,–,–,–,–
CC(=O)OCC[N+](C)(C)C,inactive,inactive,–,inactive,inactive,inactive,inactive,inactive,–,–,–,–,–,–,–
CC(=O)Nc1ccn(C2COC(COC(=O)c3ccccc3)O2)c(=O)n1 (stereo not drawn),inactive,inactive,inactive,inactive,inactive,1.67 µM (active),inactive,inactive,1.33 µM (active),–,–,–,–,–,–
O=C(O)c1ccccc1S,inactive,inactive,–,inactive,inactive,inactive,inactive,inactive,–,–,–,–,–,–,–
CCOc1ccc(NS(=O)(=O)c2ccc(N)cc2)nn1,inactive,inactive,–,inactive,inactive,inactive,inactive,inactive,inactive,–,–,–,–,–,–
CCCCCC1Nc2cc(C(F)(F)F)c(S(N)(=O)=O)cc2S(=O)(=O)N1 (stereo not drawn),inactive,inactive,–,inactive,inactive,inactive,inactive,inactive,inactive,–,–,–,–,–,–
O=P(O)(O)OCC(O)CO (stereo not drawn),inactive,inactive,–,inactive,inactive,inactive,inactive,inactive,inactive,–,–,–,–,–,–
CC(=O)N[C@@H](CCC(N)=O)C(=O)O,inactive,inactive,–,inactive,inactive,inactive,inactive,inactive,inactive,–,–,–,–,–,–
O=C(c1ccccc1)c1ccccc1,inactive,inactive,–,inactive,inactive,inactive,inactive,inactive,inactive,–,–,–,–,–,–
COC(=O)c1c(Cl)c(Cl)c(C(=O)OC)c(Cl)c1Cl,inactive,inactive,–,inactive,inactive,inactive,inactive,inactive,–,–,–,–,–,–,–
C[C@H](CN1CCCC1)C(=O)c1ccc(C(F)(F)F)cc1,inactive,inactive,–,inactive,inactive,inactive,inactive,inactive,inactive,–,–,–,–,–,–
O=C(O)CNC(=O)CNC(=O)CNC(=O)CSC(=O)c1ccccc1,inactive,inactive,–,inactive,inactive,inactive,inactive,inactive,inactive,–,–,–,–,–,–
CC(C)=CCC/C(C)=C/CC/C(C)=C/CCC(=O)OC/C=C(\C)CCC=C(C)C,inactive,inactive,–,inactive,inactive,inactive,inactive,inactive,inactive,–,–,–,–,–,–
C1=CC2C3C=CC(C3)C2C1 (stereo not drawn),inactive,inactive,–,inactive,inactive,inactive,inactive,inactive,inactive,–,–,–,–,–,–
c1ccc2occc2c1,inactive,inactive,–,inactive,inactive,inactive,inactive,inactive,–,–,–,–,–,–,–
O=C(O)[C@@H](O)[C@H](O)[C@H](O)[C@@H](O)C(=O)O,inactive,inactive,–,inactive,inactive,inactive,inactive,inactive,inactive,–,–,–,–,–,–
CC1c2ccccc2CN1NC(=O)c1ccc(Cl)c(S(N)(=O)=O)c1 (stereo not drawn),inactive,inactive,–,inactive,inactive,inactive,inactive,inactive,inactive,–,–,–,–,–,–
CN1[C@@H]2CC[C@H]1CC(NC(=O)n1c(=O)[nH]c3ccccc31)C2 (stereo partly drawn),inactive,inactive,–,inactive,inactive,inactive,inactive,inactive,inactive,–,–,–,–,–,–
